The values below come from PubChem BioAssay (NCATS).

Records with an inconclusive call do not appear. Unmarked numbers belong to inactive results. Activity calls are given as the source filed them. Calls come from the whole dose curve; as a rule, active = well fitted inhibition curve with a large enough effect; inconclusive = small, poorly fitted or top-dose-only effect; inactive = no such curve, though single readings can be large or run the other way.
Potency is the fitted concentration of half-maximal effect.

A short description of this assay: qHTS Screen of the MIPE 4.0 Collection Against Ewings Sarcoma (EW8) (AID 1259255).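 For viability: 100% = DMSO-treated cells and 0% = medium-only wells without cells.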 Note: nearly all actives have a fitted effect of over 35% in size. To be noted: EW8 Ewing sarcoma viability, CellTiter-Glo, 48 h; series mostly up to 45.8 µM; viability: at the top concentration. An excerpt: There is a large unmet medical need for treatments for Ewing sarcoma, a pediatric sarcoma. We sought to identify compounds that inhibited Ewing sarcoma cells in vitro with the goal to then test promising drugs in two drug combinations in vitro to look for synergistic drug combinations. Promising combinations would then proceed to additional validation, including in vivo testing.
Using the NCATS developed oncology compound library called the Mechanism of Interrogation Plate (MIPE), four Ewing sarcoma cell lines were evaluated (TC32, TC71, RDES, EW8). Compounds, in a 12-point titration series, were incubated with cells for 48 hours and the read out was cell viability (CellTiter-Glo from Promega). These initial experiments were used to select appropriate concentrations of each single agent for subsequent two-drug matrix combinations such that the concentrations in the matrices would span both activity and non-activity.
Cells, in the log phase of growth, were seeded in 5 uL of RPMI plus 5% FBS, […] L-glutamine, 100 U/ml penicillin and 100 ug/ml streptomycin into 1536-well solid-bottom white tissue culture treated Greiner Bio One Plates (789173-F) using a MultiDrop Combi (Thermofisher Scientific) dispenser and a small sterile cassette. One column was media alone to be used as a :"no cells" control. The plates were then covered with sterilized stainless steel gasketed lids from Kalypsys. After allowing cells to attach for 4 hours, 23 nL of test compound or control (negative control DMSO and positive control 9.2 uM Bortezomib-final) were added from a 1536-well polypropylene compound source plate to each well using a 1536 head pin tool from Kalypsys. Cells were then incubated for 48 hours at 37C, 95% relative humidity and 5% CO2. After 48 hours, plates were removed from the incubator and 3 uL of CellTiter-Glo (Promega) was added using an Aurora Flying Reagent Dispenser Bioraptor. Plates were incubated at room temperature for 10 minutes prior to reading the luminescence on the Viewlux (PerkinElmer). The relative luciferase units are used to calculate the percent activity using the activity of DMSO in the cells and no cells columns for normalization of no inhibition and full inhibition respectively.
For `Cc1cc(Nc2cc(N3CCN(C)CC3)nc(Sc3ccc(NC(=O)C4CC4)cc3)n2)n[nH]1`, the Potency is 0.296 µM (active).

`CCC1=C[C@@H]2CN(C1)Cc1c([nH]c3ccccc13)[C@@](C(=O)OC)(c1cc3c(cc1OC)N(C)[C@@H]1[C@@](O)(C(=O)OC)[C@H](OC(C)=O)[C@]4(CC)C=CCN5CC[C@]31[C@@H]54)C2`: the Potency is 0.0066 µM (active).

Turning to `COc1ccc(-n2nc(C(N)=O)c3c2C(=O)N(c2ccc(N4CCCCC4=O)cc2)CC3)cc1`, the “viability” value is 118%.

With `CC(C)c1ccccc1Cc1cc(C(=O)Nc2ccc(S(=O)(=O)c3ccccc3C(C)(C)C)cc2)c(O)c(O)c1O`, the Potency is 8.33 µM (active).

Regarding `CC(=O)SC[C@@H](C)C(=O)N1CCC[C@H]1C(=O)N[C@@H](Cc1ccccc1)C(=O)O`, the “viability” value was 107%.

In the case of `CCCCOc1c(C(=O)c2c(F)cc(C)cc2F)cnc2n[nH]cc12`, the Potency is 18.7 µM (active).

On to `Clc1cccc(-n2nnnc2NCc2ccccc2Oc2ccccn2)c1Cl`, for which the “viability” value was 97.6%.

In the case of `O=C(O)CO.[NH2-].[NH2-].[Pt+2]`, the “viability” value is 110%.

Consider `Cc1c(NC(=O)OC[C@@H]2COCCN2)cn2ncnc(Nc3ccc4c(cnn4Cc4cccc(F)c4)c3)c12`, for which the Potency is 1.48 µM (active).

On to `Nc1ccc(C(=O)c2cc3c(ccc4ccccc43)[nH]2)cc1`, for which the Potency is 1.87 µM (active).

As to `CC(C)(C)NC(=O)[C@H]1CN(Cc2cccnc2)CCN1C[C@@H](O)C[C@@H](Cc1ccccc1)C(=O)N[C@H]1c2ccccc2C[C@H]1O`, the Potency is 4.18 µM (active).

For the molecule `COc1ccc2c(c1)CC[C@@H](CN(C)CC(=O)O)[C@H]2c1ccccc1`, the Potency was 2.35 µM (active).

Regarding `O=C(c1ccc(Nc2nccc(-c3cc4ccccc4s3)n2)cc1)N1CCC(N2CCCC2)CC1`, the Potency is 20.9 µM (active).

On to `COc1cc2c(cc1-c1c(C)noc1C)ncc1[nH]c(=O)n([C@H](C)c3ccccn3)c12`, for which the Potency is 18.7 µM (active).

For `CC(=O)OCCN1C(=O)c2c(C)nc3ccc(S(=O)(=O)N4CCOCC4)cc3c2C1=O`, the “viability” value is 112%.

For `Cc1cccc(C=NNc2cc(N3CCOCC3)nc(OCCc3ccccn3)n2)c1`, the Potency is 16.6 µM (active).

Turning to `Nc1nc(NCCNc2ncc(-n3ccnc3)c(-c3ccc(Cl)cc3Cl)n2)ccc1[N+](=O)[O-]`, the “viability” value is 135%.

On to `OCc1ccc(-c2ccc(-c3ccc(CO)s3)o2)s1`, for which the Potency is 0.0074 µM (active).

For `COC(=O)c1ccc2c(C(=Nc3ccc(N(C)C(=O)CN4CCN(C)CC4)cc3)c3ccccc3)c(O)[nH]c2c1`, the Potency is 3.32 µM (active).

In the case of `CC(C)C[C@H](NC(=O)CNC(=O)c1cc(Cl)ccc1Cl)B(O)O`, the Potency is 0.148 µM (active).

For the molecule `O=C(C=Cc1c(C(=O)O)[nH]c2cc(Cl)cc(Cl)c12)Nc1ccccc1`, the “viability” value is 98.5%.

On to `C[C@@H](Oc1cc(-n2cnc3ccc(CN4CCN(C)CC4)cc32)sc1C(N)=O)c1ccccc1C(F)(F)F`, for which the Potency is 0.0743 µM (active).

As to `Cc1[nH]nc2ccc(-c3cncc(OC[C@@H](N)Cc4ccccc4)c3)cc12`, the Potency was 0.833 µM (active).

Turning to `O=C(O)c1ccc2c(c1)nc(Nc1cccc(Cl)c1)c1ccncc12`, the Potency was 7.43 µM (active).

Turning to `CC(O)C1C(=O)N2C(C(=O)O)=C(SC3CNC(C(=O)N(C)C)C3)C(C)C12` (stereo not given), the “viability” value was 111%.

Consider `COc1cc2ncnc(Nc3ccc(F)c(Cl)c3)c2cc1NC(=O)C=CCN1CCCCC1`, for which the Potency is 4.69 µM (active).

Take `COc1ccc(C=Cc2cc(OC)c(OC)c(OC)c2)cc1O`: the “viability” value is 4.98%.

With `CC[C@H](CO)Nc1nc(NCc2ccccc2)c2ncn(C(C)C)c2n1`, the Potency was 29.6 µM (active).

As for `Cc1ccc(NC(=O)C2(c3ccc4c(c3)OC(F)(F)O4)CC2)nc1-c1cccc(C(=O)O)c1`, the Potency was 0.0469 µM (active).

`CC(C)c1nn(-c2c(Cl)cccc2Cl)c2nc(Cc3ccc(OCCO)cc3)[nH]c(=O)c12`: the Potency is 0.148 µM (active).

Consider `CCCNC(=O)Nc1ccc(Oc2ncnc3cc(OC)c(OC)cc23)cc1Cl`, for which the “viability” value is 113%.

As for `CC(C)=CCCC(C)=CCCC(C)=CCSc1ccccc1C(=O)O`, the Potency was 2.64 µM (active).

Regarding `Cn1c2ccccc2c2c3c(c4c5ccccc5n(CCC#N)c4c21)CNC3=O`, the Potency was 8.33 µM (active).

Turning to `CCC[C@H](NC(=O)C(C#N)=Cc1cccc(Br)n1)c1ccccc1`, the Potency was 6.62 µM (active).

For the molecule `Cc1cc(CN2CCN(c3c(Br)cnc4nc(-c5ccc(N6CCN(C)CC6)cc5)[nH]c34)CC2)no1`, the Potency was 0.935 µM (active).

`Cn1cc(-c2ccncc2)c(-c2ccc(OCc3ccc4ccccc4n3)cc2)n1`: the Potency is 20.9 µM (active).

With `COC(=O)Nc1nc2ccc(C(=O)c3ccc(F)cc3)cc2[nH]1`, the Potency was 0.662 µM (active).

`CCOc1ccccc1OCCNC(C)Cc1ccc(OC)c(S(N)(=O)=O)c1` (stereo not given): the “viability” value is 104%.

Consider `NC(=O)c1c(OCc2c(F)cc(Br)cc2F)nsc1NC(=O)NCCCCN1CCCC1`, for which the Potency was 9.35 µM (active).

As for `CN1CCC(CNc2ccc3ncc(-c4cccc(OC(F)(F)F)c4)n3n2)CC1`, the Potency was 10.5 µM (active).
